Screens from PubChem BioAssay.
An excerpt weighted towards active compounds, which were near 1.6% of everything screened.
GC-A act: GC-A (human) enzyme activation. HEK293 GC-A cells, cGMP TR-FRET, EC30 ANP; 0% at EC30 ANP, 100% saturating ANP. activation, % at 10 µM. 370,000 compounds, 0.14% hits. AID 1671463; in the data active = activation above about 40%
GC-B act: GC-B (human) receptor activation; HEK293-GC-B cells, CNP EC30, cGMP TR-FRET; 0% at EC30 CNP, 100% saturating CNP; P20594; 370,000 compounds, 0.11% hits; AID 1920062; activation, % at 10 µM;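 active = activation at 10 µM reaching about 35% in either raw or pattern-adjusted values, limit read from the data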
PG9 binder: PG9 antibody binding by small molecule. TR-FRET gp120-PG9 antibody binding. inhibition, % at 6.7 µM. 360,000 compounds, 0.43% hits; in the data active = inhibition above about 8.5%
NR1D1 modulator: Rev-erb alpha (human) modulation. Rev-erbα–FITC-DNA binding, fluorescence polarization, 90 min. activity, % at 10 µM. 370,000 compounds, 0.79% hits. AID 1259318;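 active = activity above about 14%, limit read from the data; passing the limit was not always enough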;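 also: 0% = DMSO wells with 35 nM protein and 100% = DMSO wells with 750 nM protein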
Target sequence (P20393 whole entry, looked up): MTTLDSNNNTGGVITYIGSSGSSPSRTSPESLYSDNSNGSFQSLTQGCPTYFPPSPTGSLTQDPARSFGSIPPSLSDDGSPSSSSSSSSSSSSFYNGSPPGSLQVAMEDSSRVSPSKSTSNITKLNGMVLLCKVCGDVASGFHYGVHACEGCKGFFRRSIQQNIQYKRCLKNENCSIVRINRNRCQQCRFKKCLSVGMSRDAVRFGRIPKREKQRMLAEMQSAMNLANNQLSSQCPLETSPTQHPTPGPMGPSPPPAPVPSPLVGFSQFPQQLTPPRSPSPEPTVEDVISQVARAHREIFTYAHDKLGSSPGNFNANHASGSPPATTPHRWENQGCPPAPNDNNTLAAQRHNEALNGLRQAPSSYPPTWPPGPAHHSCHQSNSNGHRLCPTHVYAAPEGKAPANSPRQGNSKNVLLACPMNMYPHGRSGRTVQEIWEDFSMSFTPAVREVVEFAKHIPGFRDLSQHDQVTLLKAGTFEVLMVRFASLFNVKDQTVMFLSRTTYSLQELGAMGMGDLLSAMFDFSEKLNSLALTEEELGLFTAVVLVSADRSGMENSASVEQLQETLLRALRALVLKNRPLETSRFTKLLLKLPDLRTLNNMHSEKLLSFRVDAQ
V-ATPase pHluor: regulators of yeast V-ATPase proton transport; S. cerevisiae, pHLuorin cytosolic pH fluorescence; response, % at 10 µM; 350,000 compounds, 0.37% hits; AID 504577; in the data active = response mostly above about 7.3%, no sharp cut-off; inactive = mostly below about 5.4%; also: actives read high
VATPase regulator: regulators of yeast V-ATPase proton transport. shares compounds with V-ATPase pHluor. S. cerevisiae pHLuorin cytosolic pH. response, % at 10 µM. 980 compounds, 2% hits. AID 602197; in the data active = response above about 24%;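 also: plate controls were vehicle wells for no effect and positive control wells for full effect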
PG9 bind confirm: PG9 antibody binding, confirmed; shares compounds with PG9 binder; TR-FRET PG9 antibody binding, biochemical; inhibition, % at 6.7 µM; 1,500 compounds, 90% hits; AID 651571; in the data active = inhibition above about 9%
PGV04 counter: PGV04 control antibody binding, counter-screen | 1,500 compounds, 95% hits | AID 651604 | inhibition, % at 6.7 µM | shares compounds with PG9 binder | TR-FRET PGV04 antibody-gp120 binding, biochemical; in the data active = inhibition above about 9.5%
Rev-erbA confirm: confirmation of modulators of human Rev-erb alpha DNA binding; shares compounds with NR1D1 modulator; Rev-erb alpha FITC-DNA binding, fluorescence polarization, 90 min; activation, % at 25 µM; 3,000 compounds, 61% hits; AID 1259319;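 active = activation at or above a set limit, or at least 3 SD above the negative control mean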;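 also: 0% = 35 nM protein with DMSO and 100% = 750 nM protein high control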
RORg DNA counter: counter-screen for Rev-erb alpha modulators: RORgamma DNA binding; shares compounds with NR1D1 modulator; purified RORgamma protein-FITC-DNA binding, fluorescence polarization; IC50, µM; 910 compounds, 8% hits; AID 1259320;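 active = Compounds whose fitted half-maximal concentration for disrupting protein-DNA binding is below 10 micromolar; the record names Rev-erb in its text, so the target is in doubt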
Starred values were filed as active, the others as inactive; · = not tested or not shown.

SMILES	GC-A act	GC-B act	PG9 binder	NR1D1 modulator	V-ATPase pHluor	others
COC(C)(C)CCC[C@H](C)C/C=C/C(C)=C/C(=O)OC(C)C	·	·	·	-8	·
C[C@]12CCC3C(CC[C@H]4C[C@@H](O)CC[C@]34C)C1C/C(=N/O)[C@@H]2O (stereo partly drawn)	-1	2	0	-12	8
COc1cc(/C=C/c2nc3ccccc3c(=O)n2-c2ccccc2O)ccc1O	11	22	0	1	1
Cc1[nH]c2ccccc2c1C(=O)C(=O)N1CC2CC(C1)c1cccc(=O)n1C2 (stereo not drawn)	-1	4	0	2	9.1*	VATPase regulator=-1
CN1/C(=C\C=C2C(=O)NC(=S)NC2=O)C(C)(C)c2ccccc21	-8	-2	-25	25*	1	Rev-erbA confirm=53*;RORg DNA counter=>40
CCCCCCn1c(=O)c(C(=O)Nc2c(C)n(C)n(-c3ccccc3)c2=O)c(O)c2ccccc21	-11	-1	-1	-2	11*	VATPase regulator=2
O=[N+]([O-])c1ccc(N2CCCCCC2)c2nonc12	-2	0	-4	56*	0	Rev-erbA confirm=49*;RORg DNA counter=4.1*
C[C@]12CCC3C(CC[C@H]4C[C@H](O)CC[C@]34C)C1CC(=O)[C@@H]2O (stereo partly drawn)	0	4	0	-2	13*
CN1C(=O)NC(=O)/C(=C/c2ccc([N+](=O)[O-])s2)C1=O	11	3	-4	-2	130*
Cc1ccccc1-n1c(CF)nc2ccc(N)cc2c1=O	·	·	·	-1	·
C=C1CC2C(CC[C@]3(C)C(=O)CCC23)[C@@]2(C)C=CC(=O)C=C12 (stereo partly drawn)	·	·	·	-1	·
Cc1cccc(C(=O)Nc2ccc(Cl)cc2C(=O)c2ccccc2)c1	-6	-6	1	2	9.0*	VATPase regulator=-1
O=c1c(C=NCc2cccs2)c(O)n(C2CCCCC2)c(=O)n1C1CCCCC1	-2	-1	0	63*	0	Rev-erbA confirm=2
Cc1c2cnn(CC(=O)N3CCC4(CC3)OCCO4)c(=O)c2c(C)n1Cc1ccc(F)cc1	6	2	0	-2	3
C[N+](C)(C)CC(=O)Nc1ccc(Cl)cc1C(=O)c1ccccc1	1	1	1	-2	3
CC12CCC(C(Br)C1=O)C2(C)C (stereo not drawn)	·	·	·	1	·
O=C(Nc1ccc(Br)cc1)c1cc(Br)cc(Br)c1O	·	·	·	-2	·
Oc1ccc2c3c1O[C@@H]1[C@@H](O)CC[C@@]4(O)[C@@H](C2)N(CC2CCC2)CC[C@]314	·	·	·	8	·
CCOC(=O)c1c(C)n(COCCO)c2ccc(O)cc12	0	6	-2	-6	1
C=CCCC(NC(=O)OCc1ccccc1)P(=O)(Oc1ccccc1)Oc1ccccc1 (stereo not drawn)	-6	-15	·	-8	·
COC(=O)Cn1cc(C=C2C(=O)N(C)C(=O)N(C)C2=O)c2ccccc21	7	12	24*	-1	·	PG9 bind confirm=39*;PGV04 counter=53*
CC1(C)OC(c2ccccc2)=C/C(=C/C=C2C(=O)NC(=S)NC2=O)O1	-37	-4	-1	5	·
COc1ccc(-n2c(=S)[nH]c3ccc(C)cc3c2=O)cc1	9	-4	41*	52*	0	PG9 bind confirm=35*;PGV04 counter=39*;Rev-erbA confirm=19*
C#C[C@]1(O)C=C[C@H]2[C@@H]3CCC4=CC(=O)CC[C@@H]4[C@H]3CC[C@@]21CC	·	·	·	-1	·
O=C(O)CCn1cc(C=C2C(=O)NC(=S)NC2=O)c(-c2cccc(Cl)c2)n1	1	-2	-2	0	8.0*	VATPase regulator=-1
O=C(Cn1cc(C(=O)c2ccccc2F)c2ccccc21)NCc1ccco1	1	1	17*	1	-2	PG9 bind confirm=15*;PGV04 counter=37*
O=c1c(C=NCCN2CCNCC2)c(O)n(C2CCCCC2)c(=O)n1C1CCCCC1	·	·	·	·	-5
CN1C(=O)/C(=C\c2ccc(Br)s2)C(=O)NC1=S	20	12	-1	-2	21*	VATPase regulator=97*
